{"source": "PubChem BioAssay (NCI)", "note": "Compounds without any hit were thinned out: in the full panel of roughly 83,000, 20% have a hit.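 Note: values are percent growth. 100 is the growth of untreated cells, values between 100 and 0 indicate rising inhibition; between -100 and 0 indicates cell death.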 A number with no mark means an inactive call. Activity calls are given as the source filed them. Rule for the calls: active = growth percent below 10; inactive = the rest.", "data": [{"system": "HL-60(TB) leukemia", "test": "NCI-60 one-dose screen, 48 h (100 = growth as untreated, 0 = no growth, -100 = all killed)", "conditions": "10 µM unless noted", "values": [{"smiles": "O=C1Nc2cc(Cl)ccc2/C1=C\\c1c(-c2ccc(F)cc2)nc2ccccn12", "growth": "-46% (active)"}, {"smiles": "CCN1CCN(c2nc(NNC(=O)Cc3ccccc3)nc(N3CCN(C(c4ccccc4)c4ccccc4)CC3)n2)CC1", "growth": "-53.9% (active)"}, {"smiles": "CC1(C)OCC(COC(c2ccccc2)(c2ccccc2)c2ccccc2)O1", "note": "(stereo not given)", "growth": "99.9%"}, {"smiles": "COC(=O)CNC(=O)c1ccc(NC(=O)c2[nH]c(C)c(Cl)c2Cl)c(O[C@H]2CCNC2)c1", "growth": "95.7%"}, {"smiles": "Cc1c(C(=O)O)nnn1-c1nccs1", "growth": "95.5%"}, {"smiles": "N#Cc1c(-c2ccccc2)nc2c(c(-c3ccccc3)nn2-c2ccccc2)c1-c1ccc(N2CCOCC2)cc1", "growth": "65.4%"}, {"smiles": "Nc1nc(NC(=O)Nc2ccc(C(=O)O)cc2)nn1-c1ccc(S(N)(=O)=O)cc1", "growth": "102%"}, {"smiles": "O=C(CSc1nnc(-c2cc(-c3ccc(Cl)cc3)nc3ccccc23)n1-c1ccccc1)Nc1ccc(Cl)cc1", "growth": "85.8%"}, {"smiles": "O=C(Nc1cccc(C(F)(F)F)c1)Oc1ccc(Cl)c2cccnc12", "growth": "-10.6% (active)"}, {"smiles": "CC(=O)c1sc(-c2ccccc2)cc1N", "growth": "83.6%"}, {"smiles": "COC1OCC(O)C(O)C1O", "note": "(stereo not given)", "growth": "102%"}, {"smiles": "COc1ccc2c(c1)/C(=C\\c1c[nH]c3ccc(OC)cc13)C(=O)N2", "growth": "20.8%"}, {"smiles": "C[C@H]1[C@H](C)CC[C@]2(C(=O)OCCCC[P+](c3ccccc3)(c3ccccc3)c3ccccc3)CC[C@]3(C)C(=CC[C@@H]4[C@@]5(C)CC[C@H](OC(=O)C(Cl)Cl)C(C)(C)[C@@H]5CC[C@]43C)[C@H]12", "growth": "-54.3% (active)"}, {"smiles": "COc1cc2c3c(c4c5ccccc5[nH]c4c2c(OC)c1OC)C(=O)N(O)C3=O", "growth": "51.7%"}, {"smiles": "COc1ccc2ccccc2c1/C=N/N1CCCCC1", "growth": "94.3%"}, {"smiles": "Cn1c(-c2ccccc2)c(/C=C/C2=[N+](C)c3ccccc3C2(C)C)c2ccccc21", "growth": "-52.5% (active)"}, {"smiles": "C[C@@H]1CC[C@@H]2[C@@H]1[C@H](OC(=O)/C=C/c1ccccc1)[C@]1(CCCOCCOCCOCCOC(=O)CCCC[C@@H]3SC[C@@H]4NC(=O)N[C@@H]43)C[C@@H](OC(=O)CO)[C@@]2(C)O1", "growth": "98.1%"}, {"smiles": "COC(=O)c1cc(-c2ccc(OC)c(OC)c2)[nH]c1N/N=C/c1c(Cl)cccc1Cl", "growth": "3.48% (active)"}, {"smiles": "COc1cccc(C2(C)Nc3ccccc3-c3nc4ccccc4n32)c1", "note": "(stereo not given)", "growth": "89.1%"}, {"smiles": "Cc1ccc(Nc2cc(=S)nc(N)[nH]2)cc1C", "growth": "92.6%"}, {"smiles": "Nc1nnc(CSc2nnc3n(Cc4ccccc4)c(=O)c4c5c(sc4n23)CCCC5)s1", "growth": "76.9%"}, {"smiles": "COc1ccc(C2CC(c3ccccc3)=NN2c2nc(C)c(C(C)=O)s2)cc1", "note": "(stereo not given)", "growth": "101%"}, {"smiles": "CC(O)CN1CC(O)=C(c2nc3ccccc3s2)C1=N", "note": "(stereo not given)", "growth": "93.8%"}, {"smiles": "CS(=O)(=O)Nc1cc(-c2ccc3ncnc(Nc4ccc(F)c(Cl)c4)c3c2)ccc1Cl", "growth": "65.3%"}, {"smiles": "Cc1ccc(N/N=C(/C(=O)c2ccc(Cl)cc2)c2nc(C)cc(=O)[nH]2)cc1", "growth": "109%"}, {"smiles": "CCOC(=O)CNN", "growth": "113%"}, {"smiles": "O=C(c1ccc(OCCN2CCCCC2)cc1)c1c(-c2ccc(O)cc2)sc2cc(O)ccc12", "growth": "76.8%"}, {"smiles": "Clc1nc(Cl)c2ncn(CCOCCn3cnc4c(Cl)nc(Cl)nc43)c2n1", "growth": "-70.6% (active)"}, {"smiles": "O=C(/C=C/c1cccc(Cl)c1)c1cccc(OCCCCOc2cccc(C(=O)/C=C/c3cccc(Cl)c3)c2)c1", "growth": "84.6%"}, {"smiles": "CNc1nc2c(s1)C(c1cc(F)ccc1F)CC(=O)N2", "note": "(stereo not given)", "growth": "46.7%"}]}]}
